Compounds with a hit are over-represented: about 5.7% of the library has one in this group of screens.
DAX1 inh-1: inhibitors of human orphan nuclear receptor DAX1 (NR0B1) | HEK293 Gal4-DAX1 luciferase reporter, luminescence | inhibition, % at 6.75 µM | 340,000 tested, 0.99% active;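 active = inhibition above the mean over all tested compounds plus 3 SD, cut at about 4.2% in these data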;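 also: 0% = DAX1-transfected cells with DMSO and 100% = empty-vector control cells with DMSO; inhibition shows as a rise in luminescence from relieved DAX1 repression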
DAX1 inh-2: blocks DAX1 repression of SF-1 activated StAR promoter; 370,000 tested, 1.1% active; HEK293T StAR-luciferase reporter, SF-1/DAX-1 repression relief; inhibition, % at 6.8 µM;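 active = inhibition above the mean over all tested compounds plus 3 SD, cut at about 3.6% in these data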;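 also: 0% = DAX-1 cells with DMSO and 100% = cells lacking DAX-1 with DMSO; higher inhibition means more luminescence from relief of DAX-1 repression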
AHR activator: human AHR activation | AHR-responsive luciferase reporter cells, luminescence | AID 2796 | 320,000 tested, 2.5% active | P35869 | activation, % at 5 µM; in the data active = activation above about 47%;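 also: 0% = vehicle wells and 100% = reference agonist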
Target sequence (P35869 whole entry, looked up): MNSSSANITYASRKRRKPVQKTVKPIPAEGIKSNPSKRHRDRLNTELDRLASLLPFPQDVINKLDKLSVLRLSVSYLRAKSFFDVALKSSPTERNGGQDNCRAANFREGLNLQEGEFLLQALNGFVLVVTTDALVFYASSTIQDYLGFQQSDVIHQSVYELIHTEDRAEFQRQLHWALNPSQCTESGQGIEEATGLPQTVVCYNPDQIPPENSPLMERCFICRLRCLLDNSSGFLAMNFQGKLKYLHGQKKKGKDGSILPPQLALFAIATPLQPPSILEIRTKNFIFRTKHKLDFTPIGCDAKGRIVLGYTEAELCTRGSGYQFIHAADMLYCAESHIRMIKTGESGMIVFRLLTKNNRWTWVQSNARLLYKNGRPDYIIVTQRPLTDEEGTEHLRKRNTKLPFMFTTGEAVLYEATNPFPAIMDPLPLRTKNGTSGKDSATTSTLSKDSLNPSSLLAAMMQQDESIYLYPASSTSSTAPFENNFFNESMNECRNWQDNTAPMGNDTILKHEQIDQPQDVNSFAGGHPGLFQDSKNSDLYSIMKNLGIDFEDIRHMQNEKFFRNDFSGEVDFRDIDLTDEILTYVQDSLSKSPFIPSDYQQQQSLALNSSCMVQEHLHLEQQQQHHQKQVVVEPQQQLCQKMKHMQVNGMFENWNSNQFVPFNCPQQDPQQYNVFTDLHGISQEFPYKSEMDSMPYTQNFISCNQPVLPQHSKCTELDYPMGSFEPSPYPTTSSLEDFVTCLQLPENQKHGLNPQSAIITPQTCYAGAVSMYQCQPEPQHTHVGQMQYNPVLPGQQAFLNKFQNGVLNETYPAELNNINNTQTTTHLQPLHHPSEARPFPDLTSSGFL
hgDAF12 agonist: agonists of H. glycines DAF-12 nuclear receptor | 370,000 tested, 1.8% active | HEK293 GAL4-hgDAF12 UAS-luciferase reporter, agonist luminescence; normalized to butyrate control | activation, % at 6.8 µM;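 active = activation above a cutoff set at the mean of all screened compounds plus 3 SD, cut at about 10% in these data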;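 also: 0% = DMSO wells and 100% = sodium butyrate wells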
hcDAF-12 act: H. contortus DAF-12 activation, primary screen. HEK293 hcDAF-12 lit1-tk-luc reporter, luminescence; 0% DMSO, 100% Δ7-dafachronic acid. activation, % at 6.8 µM. 370,000 tested, 1.4% active. AID 652067;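 active = activation above the mean of all tested compounds plus 3 SD, cut at about 5.5% in these data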;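 also: 100% = response to 3 µM Δ7-dafachronic acid high control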
ssDAF12 agonist: activators of S. stercoralis DAF-12 nuclear receptor; HEK293 ssDAF-12/GRIP1 lit1-tk-luc reporter, luminescence; % of 3 µM dafachronic acid response; 370,000 tested, 1% active; activation, % at 6.8 µM;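 active = activation above the mean over all tested compounds plus 3 SD, cut at about 0.9% in these data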;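 also: 0% = DMSO-only wells and 100% = 3 µM delta7-dafachronic acid wells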
hgDAF12 ag: confirmation of H. glycines DAF-12 agonists; shares compounds with hgDAF12 agonist; HEK293 GAL4-hgDAF12 luciferase reporter, agonist mode; percent of butyrate response; activation, % at 6.8 µM; 3,300 tested, 80% active;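 active = mean activation over triplicate wells above the hit cutoff derived from the earlier primary screen, cut at about 11% in these data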;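 also: 0% = DMSO low control and 100% = 2 mM sodium butyrate high control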
LXR ag 2: activates human LXR-beta, counter-screen for DAF-12 agonists | activation, % at 6.8 µM | 3,300 tested, under 10 active | AID 743051 | shares compounds with hgDAF12 agonist | HEK293 Gal4-LXR luciferase reporter, 24 h;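 active = mean activation of the triplicate above a set limit carried over from the primary screen, none filed active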
Numbers without * were called inactive; x = no result given.

SMILES | DAX1 inh-1 | DAX1 inh-2 | AHR activator | hgDAF12 agonist | hcDAF-12 act | ssDAF12 agonist | hgDAF12 ag | LXR ag 2
COc1ccc2cc(CCNC(=O)c3cccs3)c(=O)[nH]c2c1 | 3 | 4.0* | 3 | 15* | 4 | 0 | 11* | 1
O=C(Nc1ccc(Cl)cn1)C1COc2ccccc2O1 (configuration not stated) | 3 | 4 | 2 | 14* | 6.0* | 1 | 11* | 0
CC(C)(C)c1ccc(-c2noc(-c3ccno3)n2)cc1 | 8.3* | 2 | -1 | 13* | 5 | 0.9* | 15* | 1
CN=c1scc(-c2cccs2)n1/N=C/c1ccc(O)c(O)c1O | -1 | 3 | 23 | 14* | 6.1* | 0 | 11* | 1
CCC1Sc2ccc(S(=O)(=O)N3CCN(c4ccccc4)CC3)cc2NC1=O (configuration not stated) | 1 | 0 | -2 | 1 | -1 | -1 | x | x
O=C(OCc1ccccc1)N1CCC2CC1c1ccc(N3CCNCC3)cc12 (configuration not stated) | 0 | -1 | x | 14* | 4 | 0 | 8 | 0
COc1ccccc1C(=O)Nc1ccccn1 | 1 | 1 | 7 | 14* | 4 | -1 | 13* | 0
COc1ccc(CNC(=O)C(c2cccc(C)c2)N(C(=O)c2csnn2)C2CC2)cc1 (configuration not stated) | 0 | 0 | 0 | 0 | -1 | -1 | x | x
O=C(N/N=C/c1cc(O)ccc1[N+](=O)[O-])c1ccc2c(c1)OCCO2 | 0 | 3.6* | 7 | 18* | 4 | 0 | 14* | 0
CCOc1ccc(OCCC(=O)OCC(=O)N2CCN(S(=O)(=O)c3ccc(C)cc3C)CC2)cc1 | -1 | -1 | x | 2 | -2 | -1 | x | x
O=c1/c(=C\c2ccc3c(c2)OCO3)sc2n1CCCN=2 | 4.6* | 3 | -9 | 19* | 3 | 0 | 14* | 1
CC(C)(C)C(=O)Nc1nc2ccc(S(C)(=O)=O)cc2s1 | 3 | 0 | 12 | 14* | 3 | -1 | 13* | 0
Cc1ccc2c(c1)-c1cc(C)nn1C(c1sccc1C)N2 (configuration not stated) | 0 | 1 | 27 | 0 | 1 | -1 | x | x
COc1ccc(/C=C/C(=O)N(C)C2CCCCC2)cc1Br | 3 | 0 | -1 | 6 | -1 | -1 | x | x
Cc1ccc(C2=NCCn3c2c2ccccc2[n+]3[O-])cc1 | 0 | 0 | 20 | 1 | 3 | 0 | x | x
COc1cc(OC)cc(-c2nc3ccccc3c(=O)o2)c1 | 1 | -1 | 3 | -2 | -2 | -1 | x | x
O=C(/C=C/c1ccc(Cl)c(Cl)c1)NC1=NCCS1 | 1 | 1 | 12 | 13* | 3 | 0 | 10* | 0
O=C(NCCCN1CCOCC1)c1cc(-c2ccccc2)on1 | 3 | 1 | 11 | 26* | 3 | -1 | 27* | 0
CCn1nc(C)cc1C(=O)NC1CCCc2c1cnn2-c1ccc(C)c(C)c1 (configuration not stated) | -2 | -8 | 4 | -8 | -5 | -3 | x | x
Cc1ccc(NC(=S)NCC2CCCO2)cc1 (configuration not stated) | 0 | 0 | 5 | 3 | 0 | -1 | x | x
S=C(NCCNC(=S)Nc1ccccc1Cl)Nc1ccccc1Cl | 0 | 0 | 0 | 0 | -2 | -1 | x | x
Brc1ccc(-c2ncc(-c3ccccc3)cn2)cc1 | 4 | 3 | 1 | 7 | 0 | -1 | x | x
O=C(Nc1ccc2c(c1)OCCO2)NC12CC3CC(CC(C3)C1)C2 | 1 | 2 | 15 | 14* | 4 | -1 | 17* | 1
Cc1cccc(NC(=O)C2COc3ccccc3O2)c1 (configuration not stated) | 0 | 1 | 0 | 4 | 2 | 0 | x | x
COc1cccc(/C=N/NC(=O)C(=O)N/N=C/c2cccc(OC)c2OC)c1OC | -1 | 0 | 5 | 0 | -1 | -1 | x | x
SMILES | DAX1 inh-1 | DAX1 inh-2 | AHR activator | hgDAF12 agonist | hcDAF-12 act | ssDAF12 agonist | hgDAF12 ag | LXR ag 2
CS(=O)(=O)c1ccc2nc(NC(=O)Nc3ccccc3F)sc2c1 | 7.3* | 3 | 34 | 15* | 2 | 0 | 27* | 1
CCCCSc1ncc(C(=O)OCC)c(N)n1 | 3 | 3.7* | 0 | 15* | 4 | 1 | 11* | 1
Cc1cccc(NC(=O)Cn2cnc3c(oc4ccccc43)c2=O)c1 | 1 | 0 | 2 | 4 | 2 | 0 | x | x
CCCOc1cccc(C(=O)Nc2ccc3c(c2)OCCO3)c1 | 0 | 2 | 7 | 19* | 6.3* | 1 | 20* | 1
CCCNC(=O)C1CC(=O)N(c2ccc(OCc3ccc(Cl)cc3)cc2)C1 (configuration not stated) | 1 | 3 | 2 | 15* | 5 | 0 | 16* | 1
Cc1csc2nc(O)c(C(=O)NC3CCCCC3)c(=O)n12 | 2 | 2 | 5 | 3 | -1 | -1 | x | x
O=c1c(-c2ccc3c(c2)OCCO3)coc2cc(O)cc(O)c12 | 2 | 3 | -2 | 14* | 4 | 0 | 15* | 1
Cc1ccc(Nc2ncnc(N)n2)cc1 | 0 | 0 | 3 | 19* | 2 | -1 | 5 | 0
O=C(Nc1ccc2ccccc2n1)C1CCCCC1 | x | 2 | -1 | 15* | 2 | 0 | 16* | 1
COc1ccc(Br)cc1C1Nc2ccccc2C(=O)N1NC(=O)c1ccncc1 (configuration not stated) | 0 | -1 | 10 | -4 | 2 | 0 | x | x
S=C(NCc1ccco1)Nc1ccc(Br)cc1Cl | x | 0 | 3 | 13* | 2 | -1 | 4 | 0
Fc1ccccc1C1c2[nH]c3ccccc3c2CCN1Cc1ccoc1 (configuration not stated) | 2 | 1 | 22 | 9 | 4 | 0 | x | x
CCn1ccc(C(=O)Nc2ccccc2Cl)n1 | 1 | 4.3* | 3 | 14* | 3 | -1 | 15* | 1
O=C(/C=C/c1ccc(Br)o1)Nc1nccs1 | 2 | 1 | 37 | 14* | 5.8* | 0 | 15* | 0
COc1ccc2ccccc2c1/C=N/NC(=O)c1cccc(C)c1 | 2 | 0 | 18 | 1 | -1 | -2 | x | x
Cc1cc(Br)cn2c(Cc3ccccc3C(F)(F)F)c(-c3cccc(Br)c3)nc12 | x | -1 | x | -4 | -1 | -1 | x | x

From PubChem
